The nature of assay [1]: compounds binding Alexa647 anti-His antibody – biochemical, small-molecule microarray, 635 nm fluorescence, artefact control for SMM control protein annotation, primary screen (AID 1128).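 Further: score merges feature fluorescence with signal-to-noise for each printed compound spot.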 To be noted: higher = more signal.
Assay [2] concerns Human papillomavirus type 1a E7 protein (residues 1-88). Put plainly: HPV1a E7 small-molecule binders, primary screen, biochemical, small-molecule microarray, residues 1-88, 635 nm (AID 1129). To be noted: small-molecule microarray binding, fluorescence 635 nm; higher = more signal.
For assay [3], the target named is Focal adhesion kinase 1 (Homo sapiens) (UniProt Q05397). Description: PTK2 protein binding on printed compound slides – biochemical, small-molecule microarray, 635/667 nm fluorescence, BSA, DTT, primary screen (AID 1130).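 Further: composite of spot emission at 667 nm and signal to noise over triplicate slides.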 The conditions noted are these: 635 nm fluorescence, higher = more signal.
Chain of Focal adhesion kinase 1 (Homo sapiens) (Q05397 whole entry, looked up): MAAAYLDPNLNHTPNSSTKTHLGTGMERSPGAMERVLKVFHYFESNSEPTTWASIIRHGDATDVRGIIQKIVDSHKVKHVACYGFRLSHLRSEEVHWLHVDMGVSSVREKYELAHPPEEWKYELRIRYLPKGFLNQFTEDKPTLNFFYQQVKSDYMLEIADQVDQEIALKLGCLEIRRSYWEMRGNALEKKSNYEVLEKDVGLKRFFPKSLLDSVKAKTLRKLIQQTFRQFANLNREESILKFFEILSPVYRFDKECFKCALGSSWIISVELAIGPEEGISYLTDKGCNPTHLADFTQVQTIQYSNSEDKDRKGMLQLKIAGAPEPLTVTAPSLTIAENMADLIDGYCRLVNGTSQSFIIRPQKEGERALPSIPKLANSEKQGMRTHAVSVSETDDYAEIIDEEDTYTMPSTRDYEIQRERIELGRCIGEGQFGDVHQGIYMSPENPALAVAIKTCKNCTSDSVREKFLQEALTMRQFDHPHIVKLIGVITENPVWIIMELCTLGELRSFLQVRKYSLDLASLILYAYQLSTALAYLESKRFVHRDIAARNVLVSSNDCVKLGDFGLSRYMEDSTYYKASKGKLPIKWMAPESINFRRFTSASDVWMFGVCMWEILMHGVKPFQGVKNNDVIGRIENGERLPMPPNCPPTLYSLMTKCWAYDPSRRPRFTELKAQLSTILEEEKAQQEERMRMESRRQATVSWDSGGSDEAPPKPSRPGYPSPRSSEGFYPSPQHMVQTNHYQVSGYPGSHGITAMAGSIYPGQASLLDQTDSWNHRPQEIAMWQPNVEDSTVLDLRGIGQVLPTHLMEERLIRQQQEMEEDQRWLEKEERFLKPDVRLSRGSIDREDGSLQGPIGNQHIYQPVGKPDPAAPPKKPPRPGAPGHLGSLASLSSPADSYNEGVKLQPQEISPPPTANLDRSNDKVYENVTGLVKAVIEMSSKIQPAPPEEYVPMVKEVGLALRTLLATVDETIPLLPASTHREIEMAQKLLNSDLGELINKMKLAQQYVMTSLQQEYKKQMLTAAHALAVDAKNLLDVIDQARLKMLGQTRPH
For assay [4], the system named is Fibrinogen (Alexa647-labelled). Description: Alexa647-fibrinogen binding to printed small molecules – biochemical, small-molecule microarray, 635/667 nm fluorescence, artefact control for SMM control-protein annotation, profiling panel (AID 1131).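 Further: z-score merges 667 nm fluorescence with per-spot signal-to-noise over triplicate slides.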 The conditions noted are these: fibrinogen-A647 binding fluorescence, higher = more signal.
Assay [5] has as its target Follistatin (Homo sapiens) (UniProt P19883). Description: FST protein binding to printed compounds – biochemical, small-molecule microarray, 635/667 nm fluorescence, primary screen (AID 1132). To be noted: 635 nm fluorescence, higher = more signal.
For assay [6], the target named is Fibroblast growth factor 2 (Homo sapiens) (UniProt P09038). Description: basic fibroblast growth factor binding to printed compounds – biochemical, small-molecule microarray, 635/667 nm fluorescence, primary screen (AID 1133). The conditions noted are these: FGF2, fluorescence 635/667, higher = more signal.
Chain of Fibroblast growth factor 2 (Homo sapiens) (P09038 whole entry, looked up): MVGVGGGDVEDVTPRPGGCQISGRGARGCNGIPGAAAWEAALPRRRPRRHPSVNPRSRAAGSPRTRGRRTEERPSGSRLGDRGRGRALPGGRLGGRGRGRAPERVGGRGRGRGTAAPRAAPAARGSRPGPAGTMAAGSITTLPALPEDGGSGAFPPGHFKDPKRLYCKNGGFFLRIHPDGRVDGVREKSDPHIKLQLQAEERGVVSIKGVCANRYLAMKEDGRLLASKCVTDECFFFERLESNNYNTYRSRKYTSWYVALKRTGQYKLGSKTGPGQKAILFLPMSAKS
Assay [7] can be described thus: JC-1 mitochondrial potential readout, lung cancer cells – cell-based, A549, JC-1 fluorescence, basal, 24 h, 100 nL, profiling panel (AID 1138).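 Further: A549 lung adenocarcinoma cells under basal conditions with no added stimulus; test concentration not given here.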 The conditions noted are these: higher = more signal.
A further assay relates to Lefty1. Description: Lefty1 protein binding to printed compounds – biochemical, small-molecule microarray, 635/667 nm fluorescence, primary screen (AID 1139). The conditions noted are these: fluorescence 635/667, higher = more signal.
Assay [8] relates to wheat germ agglutinin (Triticum aestivum), Alexa647-labelled. Description: Alexa647-WGA lectin binding to printed small molecules – biochemical, small-molecule microarray, 635/667 nm fluorescence, artefact control for SMM control-protein annotation, profiling panel (AID 1140).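 Further: score merges 667 nm feature emission with signal to noise over triplicate slides.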 The conditions noted are these: WGA-A647 binding, 635 nm fluorescence, higher = more signal.
Assay [9] deals with Luciferin 4-monooxygenase (Photinus pyralis) (UniProt P08659). Put plainly: inhibition of purified Photinus pyralis luciferase – biochemical, luminescence, purified enzyme, 2006 set, primary screen (AID 1141).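 Further: cell-free assay with purified firefly luciferase at 100 ng per well in PBS; test concentration not given here.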 The conditions noted are these: purified firefly luciferase, SteadyGlo luminescence, 30 min; higher = more signal, called active from +8 up or from −8 down.
Chain of Luciferin 4-monooxygenase (Photinus pyralis) (P08659 whole entry, looked up): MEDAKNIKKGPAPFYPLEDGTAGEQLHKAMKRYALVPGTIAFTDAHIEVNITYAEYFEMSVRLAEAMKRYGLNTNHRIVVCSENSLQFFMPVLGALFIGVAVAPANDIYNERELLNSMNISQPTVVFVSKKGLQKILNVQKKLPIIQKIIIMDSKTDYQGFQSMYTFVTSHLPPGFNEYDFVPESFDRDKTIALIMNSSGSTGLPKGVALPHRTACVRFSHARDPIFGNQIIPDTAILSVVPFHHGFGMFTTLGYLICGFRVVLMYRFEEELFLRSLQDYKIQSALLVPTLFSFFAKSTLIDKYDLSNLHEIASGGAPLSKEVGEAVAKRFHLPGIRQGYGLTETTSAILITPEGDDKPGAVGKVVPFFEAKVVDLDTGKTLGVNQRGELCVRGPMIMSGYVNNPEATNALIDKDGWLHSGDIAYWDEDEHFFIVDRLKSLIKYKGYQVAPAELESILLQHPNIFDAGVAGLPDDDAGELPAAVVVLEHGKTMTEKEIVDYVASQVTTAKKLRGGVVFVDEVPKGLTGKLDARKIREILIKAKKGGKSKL

Calls of active or inactive are those of the source.

Chain of Follistatin (Homo sapiens) (P19883 whole entry, looked up): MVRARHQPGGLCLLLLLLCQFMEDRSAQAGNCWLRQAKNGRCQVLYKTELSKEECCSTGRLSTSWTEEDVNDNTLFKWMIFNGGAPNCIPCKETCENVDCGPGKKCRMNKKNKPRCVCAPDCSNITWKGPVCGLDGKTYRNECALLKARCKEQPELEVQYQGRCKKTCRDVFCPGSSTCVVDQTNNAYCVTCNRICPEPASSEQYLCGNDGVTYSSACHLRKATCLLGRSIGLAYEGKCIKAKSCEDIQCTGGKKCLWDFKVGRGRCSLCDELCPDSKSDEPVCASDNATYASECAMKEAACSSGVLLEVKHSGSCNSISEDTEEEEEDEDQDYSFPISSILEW

As to `C=C(COC)/C(=C/C[C@@H](OC(C)=O)c1ccc(CO)o1)c1cnc2ccccc2c1`, the composite z-score is 0.562 in [1]; 1.14 in assay [2]; -0.23 in [3]; 0.962 in assay [4]; 1.44 in assay [5]; 1.57 in [6]. Besides, the composite z-score in the assay on Lefty1 stood at 1.46; in assay [8] it was 1.04. Besides, the z-score was -0.482 in [7] and -3.82 (inactive) in assay [9].

For the compound `C=CCOC(=O)[C@@H]1[C@H]2C(=O)O[C@H](c3ccccc3)[C@H](c3ccccc3)N2[C@H](c2ccc(OCCOC(=O)[C@@H]3C[C@@H]4C(=O)N[C@@H](CCCCN(C)C)C(=O)N4[C@@H]3c3ccc(O)cc3)cc2)[C@@]12C(=O)Nc1ccc(I)cc12`, the composite z-score in assay [1] was 1.13; in assay [2] it was 0.799; in assay [3] it was 0.338; in assay [4] it was 0.177; in assay [5], 1.2; in assay [6] it was 1.34. Further, the composite z-score with Lefty1 came to 0.844; in [8] it was 0.542. Also, the results for the z-score in assay [7] and in [9] were -1.78 and -2.62 (inactive), respectively.

On to `COC(=O)[C@@]1(Cc2ccccc2)[C@H]2c3cc(C(=O)N4CCCC4)n(Cc4cccc5ccccc45)c3C[C@H]2CN1C(=O)c1ccccc1`, for which the composite z-score is 2.46 in [1]; 1.17 in [2]; 0.971 in assay [3]; 0.51 in assay [4]; 0.184 in assay [5]; -0.0086 in assay [6]. Also, the composite z-score in the assay with Lefty1 is -0.922; in assay [8] it was 1.29. The figures for the z-score in assay [7] and in assay [9] were 1.11 and 1.4 (inactive), respectively.

In the case of `CC(C)(C)OC(=O)CC[C@]1(C(=O)NCC(O)CO)COC(c2ccc(OCCCO)cc2)=N1` (stereo not given in full), the composite z-score in [1] is 1.97; in [2], 1.22; in assay [3], 0.472; in assay [4] it was 0.936; in assay [5], -0.255; in assay [6], -0.473. Besides, the composite z-score was -0.35 with Lefty1 and 0.879 in assay [8]. The z-score in assay [7] was -0.328; in [9], 0.438 (inactive).

Regarding `C[C@@H]1ON(c2cccc(C(=O)OC(C)(C)C)c2)[C@H](c2ccc(Br)cc2)[C@H]1C(=O)N1C(=O)OC[C@H]1Cc1ccccc1`, the composite z-score in assay [1] was found to be 0.556; in assay [2], 0.77; in [3], 0.306; in assay [4] it was 0.937; in [5], 1.21; in assay [6], 0.735. The composite z-score turned out to be 0.766 in the assay on Lefty1 and 0.106 in [8]. Moreover, the z-score in assay [7] was 1.63; in assay [9] it was -0.68 (inactive).

Consider `COCCOC(=O)N1C(=O)[C@@]2(c3cc(C#CC4=CCCCC4)ccc31)[C@H](C(=O)N1CCc3cc(OC)c(OC)cc3C1)[C@H]1C(=O)O[C@H](c3ccccc3)[C@H](c3ccccc3)N1[C@@H]2c1ccc(OCCO)cc1`, for which the composite z-score was determined as 1.2 in assay [1]; 1.14 in assay [2]; 0.756 in assay [3]; 0.868 in [4]; 1.15 in assay [5]; 1.16 in assay [6]. The composite z-score is 1.1 in the assay with Lefty1 and 0.118 in assay [8]. Besides, the z-score in assay [7] was -1.21; in assay [9], -1.09 (inactive).

Turning to `CN(C)CCCC[C@@H]1NC(=O)[C@H]2C[C@@H](C(=O)NCCCCCNC(=O)CS)[C@@H](c3cccc(OCCO)c3)N2C1=O`, the composite z-score in assay [1] was 1.32; in [2], 0.866; in assay [3] it was 0.688; in assay [4] it was 0.44; in assay [5], 1.41; in assay [6], 1.69. The values for the composite z-score (in the assay with Lefty1; in [8]) were 1 and -0.0708, respectively. For the same compound, the z-score in assay [7] is 0.446; in assay [9] it was -0.804 (inactive).

Consider `NCCCCCNC(=O)[C@@H]1C[C@@H]2C(=O)NCC(=O)N2[C@@H]1c1ccc(O)cc1`, for which the composite z-score was 2.18 in [1]; 1.19 in assay [2]; 0.0992 in assay [3]; 0.948 in assay [4]; 1.51 in assay [5]; 1.79 in assay [6]. Besides, the composite z-score was found to be 1.76 with Lefty1 and 0.891 in assay [8]. The results for the z-score in [7] and in [9] were 1.41 and -1.11 (inactive), respectively.

As to `Cc1ccc(S[C@]2(C(=O)NCCN3CCOCC3)CC(=O)N(Cc3ccccc3)[C@@H]2c2ccc(CO)cc2I)cc1`, the composite z-score in [1] was 1.75; in assay [2], -0.104; in assay [3], 0.217; in assay [4], -1.42; in [5], -0.422; in [6], -1.2. Also, the results for the composite z-score (in the assay on Lefty1; in assay [8]) were -1.08 and -0.592, respectively. Also, the z-score was 0.0777 in [7] and 0.4 (inactive) in assay [9].

`COc1ccc(NN2C(C(O)c3ccc([N+](=O)[O-])cc3)C=CC3C(=O)N(C4CCCCC4)C(=O)C32)cc1` (stereo not given): the composite z-score is 0.525 in assay [1]; 0.918 in assay [2]; 0.201 in [3]; 0.93 in [4]; 0.737 in assay [5]; -0.532 in [6]. Moreover, the composite z-score in the assay with Lefty1 came out at 0.0274; in assay [8], 1.13. The z-score in assay [7] was 0.732; in [9] it was 0.939 (inactive).

As for `CN1C2C=C(CCCO)C(C3C(=O)N(C(N)=O)C(=O)C32)C1c1ccc(CN2CCCC2)cc1` (stereo not given), the composite z-score is 0.161 in assay [1]; -0.697 in assay [2]; -0.311 in assay [3]; -0.929 in [4]; -0.0168 in assay [5]; 0.0692 in [6]. Besides, the composite z-score with Lefty1 is -0.484; in assay [8] it was -0.0816. Also, the z-score in [7] is -0.637; in assay [9] it was 0.73 (inactive).

Take `OC([C@@H]1CC(c2ccccc2)=NO1)[C@H]1CC(c2ccccc2)=NO1` (stereo not given in full): the composite z-score in [1] was 0.176; in assay [2] it was -0.236; in [3] it was -0.141; in assay [4], 0.0985; in assay [5] it was 0.0914; in assay [6] it was 0.128. For the same compound, the composite z-score in the assay with Lefty1 is 0.484; in assay [8], -0.259. For the same compound, the z-score in assay [7] is -0.0913; in [9], -1.46 (inactive).

`C[C@]1(C(=O)NC2CC2)c2ccccc2C(=O)N(Cc2cc(C(F)(F)F)cc(C(F)(F)F)c2)[C@H]1c1ccc(CO)cc1`: the composite z-score in [1] is 1.86; in [2], 1.11; in assay [3], -0.0326; in assay [4], 0.657; in assay [5], 1.31; in assay [6], 0.998. The values for the composite z-score (with Lefty1; in [8]) were 0.539 and 0.772, respectively. Further, the z-score is 1.73 in assay [7] and -1.07 (inactive) in assay [9].

Turning to `CC1CC/C=C\[C@H]2OC34C=CCN(Cn5nnc6ccccc65)C(=O)[C@H]3N(C(CO)C(C)C)C(=O)[C@@H]4C2C(=O)O1` (stereo not given in full), the composite z-score in [1] is 1.63; in [2] it was 0.19; in [3], 0.0406; in [4] it was 0.422; in [5], -0.311; in assay [6], -0.464. The composite z-score in the assay with Lefty1 is -0.2; in assay [8] it was 1.09. Also, the z-score was -0.408 in assay [7] and 0.178 (inactive) in [9].

Regarding `O=C(NCc1ccccc1)[C@@H]1c2ccccc2C(=O)N(CC23CC4CC(CC(C4)C2)C3)[C@H]1c1ccc(CO)cc1`, the composite z-score in assay [1] was 0.153; in assay [2], 1.19; in assay [3], 0.0304; in assay [4], 0.937; in assay [5], 1.17; in assay [6] it was 1.43. Also, the figures for the composite z-score (in the assay on Lefty1; in assay [8]) were 0.884 and 0.31, respectively. The results for the z-score in assay [7] and in assay [9] were 0.705 and -0.715 (inactive), respectively.

As for `O=C1NC(=O)C2C1C=CC(C(O)C(c1ccccc1)c1ccccc1)N2Nc1ccc(Cl)cc1Cl` (stereo not given), the composite z-score in [1] is -0.138; in assay [2], 1.15; in [3], 0.682; in [4] it was 0.852; in assay [5], 0.896; in [6], -0.301. In addition, the composite z-score is -0.0329 with Lefty1 and 0.587 in assay [8]. In addition, the z-score was -0.815 in [7] and 0.231 (inactive) in assay [9].
